E-sel TNF inh: blocks E-selectin expression induced by TNF alpha; AID 1246; HUVEC TNFa-induced E-selectin immunofluorescence, high content; inhibition, % at 2 µM; hit rate 0.71% among 120,000;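 active means inhibition above the batch mean plus 3 SD, and confirmed as a hit on visual image review, cut at about 43% in these data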;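 further: 0% = TNF-stimulated DMSO wells and 100% = unstimulated control wells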
VCAM1 TNFa inh: reduces TNF alpha induced VCAM1 expression in HUVEC | HUVEC TNFa-induced VCAM-1 immunofluorescence, high-content imaging | inhibition, % at 2 µM | hit rate 0.48% among 95,000 | AID 802;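 active means inhibition above the batch mean plus 3 SD, with images confirmed as a hit by eye, cut at about 37% in these data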;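 further: 0% = TNF-stimulated DMSO wells and 100% = unstimulated control wells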
Phagocytosis inh: inhibitors of macrophage phagocytosis; J774A.1 macrophage IgG-bead phagocytosis, imaging; inhibition, % at 5 µM; hit rate 0.07% among 110,000; AID 1029;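 active means inhibition above the mean of the plate negative controls plus 5 SD, cut at about 13% in these data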;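 further: phagocytic index as fraction of beads internalized from green versus red external bead signal; plate controls were DMSO negative control for no effect and cytochalasin-D positive control for full effect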
cytoskel mod: cytoskeleton assembly modification. HUVEC TNFa F-actin phalloidin imaging, high content. hit rate 0.18% among 91,000. AID 836. inhibition, % at 2 µM;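 active means inhibition above the batch mean plus 3 SD and confirmed as a hit by visual image inspection, cut at about 30% in these data, passing the limit was not always enough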
Insulin prom inh: TRM-6 insulin promoter activity inhibition. TRM-6 cells (human fetal islet line), insulin promoter-eGFP reporter, imaging; reporter expression induced with tamoxifen. inhibition, % at 2 µM. hit rate 0.9% among 130,000. AID 1273;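 active means inhibition above the mean plus 3 SD, with well images judged a real hit on visual review, cut at about 60% in these data, passing the limit was not always enough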
HUVEC tox TNFa: toxic to HUVEC cells under TNF alpha stimulation | HUVEC TNFalpha-stimulated, Hoechst cell count, imaging | cell count reduction, % at 2 µM | hit rate 0.17% among 93,000 | AID 848;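 active means cell count reduction exceeding the screen mean by over 5 SD, scaled to untreated wells per plate, cut at about 78% in these data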;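 further: cells counted after 24 h of TNF alpha exposure following the 1 h pretreatment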
* hit, by the source's call; i = inactive; ? = inconclusive; nt = no result shown; [ ] = remark or other dose. In the library only some 1.6% were active in any assay of this set; here they are far more common.

SMILES	E-sel TNF inh	VCAM1 TNFa inh	Phagocytosis inh	cytoskel mod	Insulin prom inh	HUVEC tox TNFa
O=C(COc1ccccc1)N1CCN=C1SCc1ccccc1	-7.4	nt	nt	nt	-22.2	nt
Fc1cccc(F)c1CSc1nc2ccccc2[nH]1	74.8*	-9.4	0.4	nt	75.3*	-30.1
N=c1oc2c3c4c(cc2cc1C(=O)Nc1ccccc1)CCCN4CCC3	30.9	26.0	-0.7	42.6*	i	9.9
O=C(CSc1ncnc2nc[nH]c12)Nc1ccccc1C(F)(F)F	75.8*	-5.0	-2.1	13.9	13.9	-1.0
NC1=Nc2cccc3cccc1c23	6.2	nt	nt	nt	-86.7	nt
CCc1ccc(N2CC(C(=O)NCc3ccco3)CC2=O)cc1 (centres undefined)	-5.7	-1.2	nt	16.6	-25.0	-16.4
COc1ccc(C(=O)NC(=S)NCc2ccc(-c3nc4ccccc4o3)cc2)cc1OC	7.7	-8.9	-2.4	-5.9	-16.7	1.7
Cc1nn(C)cc1CNC(=O)C1C2CCC(O2)C1C(=O)O (centres undefined)	12.2	2.7	0.9	35.1	nt	-11.3
Cc1ccc(-n2c(=O)c3ccccc3n(CC(=O)NCc3ccco3)c2=O)cc1	-3.9	nt	nt	nt	73.0*	nt
O=c1c2ccccc2nnn1CSc1ncnc2ccccc12	0.3	46.3*	nt	-9.3	31.2	53.5
OC(c1ccccn1)c1c[nH]c2ccccc12 (centres undefined)	3.6	5.1	-2.0	67.1*	nt	-13.3
COc1cc(-c2nc(-c3ccc(NC(=O)c4ccc(Br)o4)cc3)no2)cc(OC)c1OC	-15.5	4.1	0.8	-1.7	-5.6	-16.1
COC(=O)CN(c1ccc(F)cc1)S(=O)(=O)c1ccc2c(c1)OCCO2	-1.4	28.6	-0.2	96.3*	nt	2.5
CCCCn1c(N(CCOC(C)=O)C(C)=O)nc2ccccc21	-30.0	nt	nt	nt	88.9*	nt
CCCCn1c(CN2CCN(c3ccccc3)CC2)nc2c1c(=O)n(C)c(=O)n2C	nt	20.6	0.0	-1.8	nt	48.8
CC(OC(=O)CCN1C(=O)c2cccc([N+](=O)[O-])c2C1=O)C(=O)Nc1cc(Cl)cc(Cl)c1 (centres undefined)	95.0*	nt	-2.3	nt	21.6	nt
CCCn1c(CN2CCN(c3cccc(Cl)c3)CC2)nc2c1c(=O)n(C)c(=O)n2C	61.9*	5.0	-0.1	-9.8	nt	-20.2
Cc1ccc(C2=NC3(CCCCC3)NC2=S)cc1	3.5	nt	-11.6	nt	62.5*	nt
COC(=O)c1ccccc1NC(=O)c1ccco1	-7.6	0.0	1.7	0.1	21.2	-11.3
CCOC(=O)N1CCN(S(=O)(=O)c2ccc(C(=O)NNc3nc4c(C)cccc4s3)cc2)CC1	-12.0	nt	nt	nt	-66.7	nt
COc1cc(C2C(C#N)=C(N)Oc3cc(N(C)C)ccc32)cc2c1OCO2 (centres undefined)	nt	97.2*	nt	-3.5	-127.3	68.1
COC(=O)C1=C(C)NC(=S)N(C(C)=O)C1c1ccccc1 (centres undefined)	-3.2	-18.7	nt	-4.8	77.1*	2.2
NC1=CC(=O)c2cccc3cccc1c23	nt	43.3*	nt	nt	-100.0	4.5
Nc1nnc(SCC(=O)NN2C(=O)NC3(CCCCC3)C2=O)s1	-21.3	nt	-8.7	nt	-18.9	nt
COC(=O)Cn1cnc2c1c(=O)n(C)c(=O)n2C	99.8*	-8.2	nt	0.4	-295.2	nt
SMILES	E-sel TNF inh	VCAM1 TNFa inh	Phagocytosis inh	cytoskel mod	Insulin prom inh	HUVEC tox TNFa
CNc1nc(SC)nc2ccsc12	-10.8	-6.9	-0.5	16.5	-3.3	-2.7
COc1ccc(CN2C3CCCC2CC(NC(=O)Nc2cccc(C)c2)C3)cc1 (centres undefined)	-9.3	11.4	nt	12.4	9.7	-3.6
Cc1ccc(NCc2ccc(O)c3ncccc23)cc1C	-9.7	nt	nt	nt	78.6*	nt
COC(=O)c1ccccc1NC(NC(=O)c1ccco1)C(=O)c1ccc(C)cc1 (centres undefined)	6.1	61.5*	1.2	21.0	nt	86.3*
CN(C)C(CNC(=O)c1cc(S(=O)(=O)N(C)c2ccccc2)ccc1Cl)c1cccs1 (centres undefined)	-17.9	nt	nt	nt	-92.9	nt
CC(C)CCn1nnnc1CN1CCN(c2ccccc2)CC1	-10.2	nt	nt	nt	nt	nt
O=c1c2ccccc2nnn1CSc1ccccc1F	-0.7	nt	-3.7	nt	-6.7	nt
CN1CCN(c2ccc(C(=O)c3ccccc3)cc2[N+](=O)[O-])CC1	7.1	nt	-3.6	nt	66.7*	nt
O=C1CCC/C1=C/Nc1ccc(Cl)cc1	-6.7	nt	nt	nt	82.3*	nt
O=C(c1ccc([N+](=O)[O-])cc1)N(Cc1ccc(Cl)cc1Cl)N1C(=O)CCCC1=O	-15.5	-20.4	-3.4	-14.2	-9.9	8.6
CC(C)(C)C(=O)NNC(=O)CCCOc1ccc(Cl)cc1Cl	-52.5	-2.1	nt	3.2	nt	11.6
Cc1cc(C)cc(OCc2nnc(SCC(=O)N3CCN(c4ccccc4)CC3)o2)c1	14.5	100.0*	0.0	?	-10.3	nt
CN1C(=O)/C(=C/C=C2\SCCN2C)SC1=S	-13.3	nt	2.6	nt	-40.0	nt
COc1ccc(Br)cc1CN(C)CC(=O)Nc1cccc(S(N)(=O)=O)c1	4.9	nt	nt	nt	-23.1	nt
CCCCCn1nc(C(=O)OCC(=O)c2c(N)n(C)c(=O)n(C)c2=O)c2ccccc2c1=O	-35.2	nt	nt	nt	71.4*	nt
NC(=O)CN(c1ccc(Cl)cc1)S(=O)(=O)c1ccccc1	-5.6	nt	-3.0	nt	0.0	nt
Cn1c(=O)[nH]c(=O)c2c1nc(CN1CCN(Cc3ccccc3)CC1)n2CC(N)=O	49.9*	nt	-1.6	nt	0.0	nt
O=C(NCc1nc(-c2ccccc2)no1)c1ccc2c(c1)OCO2	99.9*	-4.6	-0.6	6.3	58.8	-7.1
COc1ccc(/C=N/NC(=O)C2C(C=C(Cl)Cl)C2(C)C)c(OC)c1 (centres undefined)	nt	nt	nt	nt	35.3	nt
CCc1ccc(C2CC(=O)N(c3cccc(F)c3)C3=C2C(=O)OC3)cc1 (centres undefined)	nt	nt	nt	nt	-46.7	nt
c1ccc2c(NC3=NCCCCS3)cccc2c1	-6.3	-10.4	nt	-2.1	-20.9	-8.7
CN(CC(=O)Nn1cnnc1)S(=O)(=O)c1ccccc1	4.5	6.4	-1.8	-4.2	25.0	-20.0
COc1cccc(-c2ccc(SCC(=O)c3ccccc3)nn2)c1	-5.9	nt	nt	nt	77.8*	nt
Cc1ccc(Cn2ncc3c(N4CCN(C5CCCC5)CC4)ncnc32)cc1	99.8*	nt	nt	nt	-27.3	nt
C=C1C(=O)[C@@]23[C@H](O)C[C@@H]4C(C)(C)CC[C@H](O)[C@]4(C)[C@@H]2C[C@H](O)[C@@H]1[C@H]3O	4.2	nt	nt	nt	-55.0	nt
SMILES	E-sel TNF inh	VCAM1 TNFa inh	Phagocytosis inh	cytoskel mod	Insulin prom inh	HUVEC tox TNFa
COc1ccc(Br)cc1CN(C)CC(=O)Nc1c(Cl)cccc1Cl	67.8*	nt	1.7	nt	nt	nt
O=C(Nc1ccccc1)N1CCC(c2ccccc2)C1 (centres undefined)	20.8	7.3	1.0	65.1*	nt	-15.7
S=C(NC1CCCCC1)N(CCc1ccccc1)CCc1ccccc1	-9.3	nt	71.1*[artifact]	nt	nt	nt
CCOC(=O)c1c(NCC(C)C)c2ccccc2[nH]c1=O	-19.2	-9.1	nt	-12.9	10.7	-13.8
COC(=O)C1=C(C)N=C2SC(C#N)=C(N)N2C1c1ccc(OCc2ccccc2)cc1 (centres undefined)	23.5	10.5	nt	-13.9	16.7	-3.7
CCCCCCn1nc(C(=O)OCC(=O)c2c(N)n(C)c(=O)n(C)c2=O)c2ccccc2c1=O	-23.2	nt	nt	nt	nt	nt
NC(=O)c1ccsc1NC(=O)COC(=O)Cc1ccsc1	-32.2	5.5	0.3	10.3	13.2	0.4
COc1ccc(C)cc1-n1nnnc1SCC(=O)Nc1cccnc1Cl	77.7*	nt	-2.5	nt	19.2	nt
Cc1cc[n+](-c2nc([O-])n(-c3ccccc3)c2C=O)cc1	-30.3	4.0	nt	11.5	63.2	-4.6
CCCCCn1c(CN2CC(C)OC(C)C2)nc2c1c(=O)n(C)c(=O)n2C (centres undefined)	0.3	nt	-0.5	nt	10.0	nt
O=Cc1s/c(=N\S(=O)(=O)c2ccccc2)n(CCCCl)c1Cl	72.3*	nt	nt	nt	nt	nt

High-throughput results deposited in PubChem by several laboratories.
